Compound activity as filed in PubChem.
Shown are actives, neighbours in structure and some others; about 6.7% of the full set was active somewhere.
C diff HTS: inhibitors of Clostridium difficile growth; Clostridium difficile clinical isolate growth, OD600, 24 h; active compounds read low; growth activity, negative = inhibition, % at 16 µg/mL (by protocol); 86,000 tested, 0.25% active;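 active means mean growth activity at or below -80% and every replicate also at or below -80%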
Tcruzi prolif: T. cruzi proliferation inhibition; T. cruzi beta-gal in NIH3T3, GalScreen luminescence, 90 h; inhibition, % at 8.34 µM; 77,000 tested, 5.9% active; AID 624255;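 active means mean inhibition above about 93%, with at least 55% of replicates each passing it, limit read from the data, passing the limit was not always enough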
Pf Dd2 growth: blocks growth of Plasmodium falciparum Dd2 parasites | AID 1159554 | 94,000 tested, 2.3% active | activity change, % at 10 µM | P. falciparum Dd2 growth, SYBR Green, 72 h; active compounds read low; in the data active means activity change below about -80%
Hits are given with their value; . = inactive; / = no result shown; ! = not active in a repeat.

SMILES | C diff HTS | Tcruzi prolif | Pf Dd2 growth
CO[C@@H]1CN(C)C(=O)c2ccc(NC(=O)c3nc4ccccc4s3)cc2OC[C@@H](C)N(Cc2cccnc2)C[C@H]1C | . | . | -90
C[C@@H]1CN([C@@H](C)CO)S(=O)(=O)c2ccc(-c3cccc(F)c3)cc2O[C@@H]1CN(C)C(=O)c1cccc(F)c1 | . | . | .
C[C@@H]1CCCCO[C@H](CN(C)CC2CCCCC2)[C@@H](C)CN([C@H](C)CO)C(=O)c2cc(NC(=O)Nc3cccc4ccccc34)ccc2O1 | . | . | .
O=C(NCC[C@H]1CC[C@@H](NC(=O)c2cccnc2)[C@H](CO)O1)Nc1ccc(Cl)cc1 | . | . | .
CN(C)CC#Cc1ccc([C@@H]2[C@H]3CN(C(=O)Cc4cccnc4)CC(=O)N3[C@H]2CO)cc1 | . | / | .
O=C(c1cccnc1)N1CC2(C1)[C@@H](c1ccccc1)[C@@H](CO)N2C(=O)CC1CC1 | . | / | -87
CO[C@H]1CN(C)C(=O)c2ccc(NC(=O)c3ccc4c(c3)OCO4)cc2OC[C@H](C)N(CC2CC2)C[C@H]1C | / | / | .
C[C@@H]1CN([C@@H](C)CO)S(=O)(=O)c2ccc(-c3ccc(F)cc3)cc2O[C@@H]1CN(C)C(=O)c1ccccc1F | . | . | .
COc1cccc(NC(=O)C[C@@H]2CC[C@@H]3[C@H](COc4ccc(NC(C)=O)cc4C(=O)N3C)O2)c1 | . | . | .
C[C@@H]1CCCCO[C@H](CN(C)C(=O)Nc2ccc(F)cc2)[C@H](C)CN([C@@H](C)CO)C(=O)c2cc(NS(=O)(=O)c3cccs3)ccc2O1 | . | . | -85
COc1cccc(S(=O)(=O)Nc2ccc3c(c2)C(=O)N(C)[C@@H]2CC[C@H](CC(=O)O)O[C@H]2CO3)c1 | . | . | .
CCNC(=O)C[C@@H]1CC[C@H]2[C@@H](COC[C@H](O)CN2C(=O)Nc2ccc(C(F)(F)F)cc2)O1 | . | . | .
COc1ccc2c3c([nH]c2c1)[C@H](CO)N(C(=O)Cc1ccccc1)CC31CN(C(=O)Cc2ccccc2)C1 | . | / | -83
O=S(=O)(Cc1ccccc1)N1CCCCN2[C@H](CO)[C@H](c3ccc(C#Cc4ccccc4)cc3)[C@H]2C1 | . | . | .
Cc1noc(C)c1S(=O)(=O)Nc1ccc2c(c1)C(=O)N([C@@H](C)CO)C[C@@H](C)[C@@H](CN(C)C(=O)Nc1ccc(C(F)(F)F)cc1)OCCCC[C@H](C)O2 | . | . | -82
O=C(C1CC1)N1C[C@H]2[C@@H](c3ccccc31)[C@H](CO)N2C(=O)c1cccc(F)c1 | . | . | .
COc1ccc2c3c(n(C)c2c1)[C@H](CO)N(CC1CC1)CC31CN(C(=O)c2ccc3c(c2)OCO3)C1 | . | / | -89
COc1ccc(C#Cc2ccc3c(c2)O[C@H](CN(C)S(=O)(=O)c2ccccc2F)[C@@H](C)CN([C@H](C)CO)S3(=O)=O)cc1 | . | / | -87.2
COc1ccc(S(=O)(=O)Nc2ccc3c(c2)CC(=O)N([C@H](C)CO)C[C@@H](C)[C@@H](CN(C)Cc2ccc(C(=O)Nc4ccccc4N)cc2)O3)cc1 | . | . | -85
C[C@@H]1CN([C@@H](C)CO)C(=O)c2c(c3ccccc3n2C)-c2ccccc2CO[C@@H]1CN(C)Cc1ccncc1 | / | . | .
Cc1ccc(S(=O)(=O)Nc2ccc3c(c2)C(=O)N([C@H](C)CO)C[C@@H](C)[C@H](CN(C)S(=O)(=O)c2ccc(Cl)cc2)OCCCC[C@@H](C)O3)cc1 | . | . | -80.9
O=C(Nc1ccc2c(c1)[C@H]1C[C@@H](CC(=O)N3CCc4ccccc4C3)O[C@@H](CO)[C@H]1O2)Nc1ccccc1F | . | / | .
O=C(C[C@H]1CC[C@@H](NC(=O)c2cccc(F)c2)[C@H](CO)O1)Nc1nccs1 | / | . | .
O=C(C[C@@H]1CC[C@@H]2[C@H](COC[C@@H](O)CN2C(=O)c2cnccn2)O1)NCc1ccccc1 | / | . | .
C[C@@H]1CCCCO[C@@H](CN(C)S(=O)(=O)c2ccc(Cl)cc2)[C@H](C)CN([C@H](C)CO)C(=O)c2cc(NC(=O)NC3CCCCC3)ccc2O1 | . | . | /
SMILES | C diff HTS | Tcruzi prolif | Pf Dd2 growth
CCCC(=O)N1CCC2(CC1)CN(S(=O)(=O)c1ccc(C)cc1)[C@@H](CO)c1[nH]c3cc(OC)ccc3c12 | . | / | -92
COc1ccccc1CN1C[C@@H]2N[C@H](C1)[C@@H]2c1ccc(-c2cccnc2)cc1 | . | / | -87
CC(C)NC(=O)Nc1ccc2c(c1)C(=O)N([C@H](C)CO)C[C@@H](C)[C@@H](CN(C)CC1CCCCC1)OCCCC[C@H](C)O2 | / | . | .
C[C@H](CO)N1C[C@H](C)[C@H](CN(C)S(=O)(=O)c2ccccc2)OCCCC[C@H](C)Oc2ccc(NC(=O)Cc3ccccc3)cc2C1=O | / | / | .
C[C@H]1CCCCO[C@@H](CN(C)C)[C@@H](C)CN([C@@H](C)CO)C(=O)c2cc(NC(=O)Nc3ccc(C(F)(F)F)cc3)ccc2O1 | . | . | .
COc1ccc(NC(=O)N2C[C@@H](O)COC[C@@H]3O[C@H](CC(=O)N4CCN(C)CC4)CC[C@H]32)cc1 | / | . | .
O=C(C[C@H]1CC[C@H]2[C@@H](COC[C@H](O)CN2C(=O)Nc2ccc(Cl)c(Cl)c2)O1)NC1CCC1 | -92 | . | /
CC=Cc1ccc2n(c1=O)C[C@@H]1[C@@H](CO)[C@H](C(=O)NCCc3ccncc3)[C@H]2N1CCC(F)(F)F (mixture of isomers) | / | . | /
C[C@H]1CN([C@@H](C)CO)C(=O)c2cc(NC(=O)CCC(F)(F)F)ccc2O[C@H]1CN(C)Cc1ccc(Oc2ccccc2)cc1 | . | . | .
O=C(C[C@@H]1CC[C@@H]2[C@H](COC[C@@H](O)CN2C(=O)Nc2ccc(Cl)c(Cl)c2)O1)NC1CCC1 | -98 | . | /
O=C(C[C@@H]1CC[C@@H]2[C@H](COC[C@@H](O)CN2C(=O)c2cnccn2)O1)N1CCN(c2ccccc2)CC1 | . | . | .
O=C(C[C@H]1CC[C@@H]2[C@H](COC[C@H](O)CN2C(=O)Nc2ccc(Cl)c(Cl)c2)O1)NC1CCC1 | -99! | . | /
O=C(C[C@H]1CC[C@@H](NS(=O)(=O)c2ccc(F)cc2)[C@H](CO)O1)NCc1ccncn1 | . | . | .
COc1ccc(C#Cc2ccc3c(c2)O[C@@H](CN(C)S(=O)(=O)c2ccccc2F)[C@@H](C)CN([C@@H](C)CO)S3(=O)=O)cc1 | . | / | -90.1
COc1ccc([Si](C)(C)[C@H]2[C@H](CC(=O)N(CCO)Cc3ccccc3)O[C@@]3(C(=O)N(C)c4ccccc43)[C@@H]2C)cc1 | . | / | /
O=S(=O)(c1ccc(F)cc1)N1C[C@@H]2[C@H](c3ccccc31)[C@@H](CO)N2Cc1ccc2c(c1)OCO2 | . | . | .
C[C@H](CO)N1C[C@H](C)[C@@H](CN(C)CC2CC2)Oc2ccc(NC(=O)Nc3cccc4ccccc34)cc2CC1=O | . | . | -86.3
